In the supplement of paper PMC6555819:

Columns and labels:
Test in all cases: PBM binding z-score (relative to random genomic background probes); higher = stronger binding; sequences stand for … in GC…GCGATTGACAGCGTAGAATGAAGG
[1] = tested on: PPARg:RXRa DBDmut IVT, anti-RXR (DBD mutation: RXRa K156A/R161A, NR concentration 270 nM, RXRa partner concentration 90 nM)
Outline: (§1)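 Ligand-free nuclear receptor dimers were applied to custom Agilent 4×180K protein-binding microarrays whose double-stranded probes carried direct-repeat seeds, single-nucleotide variants, half-site ablations and random human genomic background sequences in 34-nt variable regions. Incubation lasted 1 h. Binding z-scores were computed against the random background probes from regression-normalized fluorescence.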

[2] = tested on: PPARg:RXRa IVT, anti-PPARg (NR concentration 270 nM, RXRa partner concentration 90 nM)
Outline: as §1

[3] = tested on: PPARg DBDmut:RXRa IVT, anti-PPARg (DBD mutation: PPARg1 K132A/R137A, NR concentration 270 nM, RXRa partner concentration 90 nM)
Outline: as §1

[4] = tested on: PPARg DBDmut IVT, anti-PPARg (DBD mutation: PPARg1 K132A/R137A, NR concentration 270 nM)
Outline: as §1

[5] = tested on: PPARg homodimer (NR concentration 180 nM)
Outline: as §1

[6] = tested on: PXR:RXRa (NR concentration 270 nM, RXRa partner concentration 90 nM)
Outline: as §1

[7] = tested on: PXR homodimer (NR concentration 270 nM)
Outline: as §1

[8] = tested on: RARa:RXR (NR concentration 270 nM, RXRa partner concentration 90 nM)
Outline: as §1

[9] = tested on: RARa homodimer (NR concentration 270 nM)
Outline: as §1

[10] = tested on: RARb:RXRa (NR concentration 270 nM, RXRa partner concentration 90 nM)
Outline: as §1

[11] = tested on: RARb homodimer (NR concentration 270 nM)
Outline: as §1

[12] = tested on: RARg:RXRa (NR concentration 270 nM, RXRa partner concentration 90 nM)
Outline: as §1

[13] = tested on: RARg homodimer (NR concentration 270 nM)
Outline: as §1

[14] = tested on: RXRa DBDmut IVT, anti-RXR (DBD mutation: RXRa K156A/R161A, NR concentration 90 nM)
Outline: as §1

[15] = tested on: RXRa homodimer (NR concentration 180 nM)
Outline: as §1

[16] = tested on: THRa:RXRa (NR concentration 90 nM, RXRa partner concentration 90 nM)
Outline: as §1

[17] = tested on: THRa homodimer (NR concentration 90 nM)
Outline: as §1

[18] = tested on: VDR homodimer (NR concentration 270 nM)
Outline: as §1

Row | Sequence | PBM binding z-score [1] | PBM binding z-score [2] | PBM binding z-score [3] | PBM binding z-score [4] | PBM binding z-score [5] | PBM binding z-score [6] | PBM binding z-score [7] | PBM binding z-score [8] | PBM binding z-score [9] | PBM binding z-score [10] | PBM binding z-score [11] | PBM binding z-score [12] | PBM binding z-score [13] | PBM binding z-score [14] | PBM binding z-score [15] | PBM binding z-score [16] | PBM binding z-score [17] | PBM binding z-score [18]
1 | TCCCGGAGGACACGAAGGTCAGAGCTTTCCAGAG | 0.961 | 0.734 | -0.541 | -1.41 | 1.3 | 1.73 | 0.166 | 1.95 | -0.433 | 3.44 | 3.55 | 3.07 | 3.74 | 0.527 | 1.59 | 2.83 | 1.17 | 1.11
2 | CGCCCAAGGTCAGAGAGGTCAGTGAATGCCGAGT | 2.95 | 2.94 | -0.485 | -0.732 | 3.98 | 5.86 | 11.8 | 5.47 | 3.01 | 5.09 | 5.43 | 6.31 | 6.93 | 3 | 5.42 | 4.15 | 2.33 | 5.31
3 | CCTACTGGGCAATCAGGTCATTGATATCAACGTT | 2.45 | 3.55 | 0.181 | -0.716 | 0.487 | 1.48 | 0.775 | 1.95 | 0.376 | 1.69 | 2.16 | 1.56 | 1.51 | 0.0815 | 1.06 | 3.13 | 2.55 | 1.29
4 | ACTAGCAGGCCAAGTTTGGGTCTCTCAAACAAAG | 0.491 | 0.0697 | -1.53 | -0.788 | -1.17 | -0.733 | -0.734 | -0.606 | -1.44 | 0.382 | 0.00651 | -0.231 | -0.0296 | -0.0597 | -0.754 | -0.042 | -0.533 | -0.181
5 | CGTCCAAGGTCATTGCTAGGTCAGTGAAAGCATT | 3.23 | 4.03 | -0.074 | -0.854 | 4.11 | 5.16 | 2.4 | 5.71 | 0.612 | 5.04 | 4.96 | 7.64 | 6.66 | 4.51 | 5.45 | 4.38 | 3.31 | 4.55
6 | TCATGTAGATCAAGCAGGTTAAGAAAGCCTGAGT | 2.01 | 0.466 | 0.49 | 0.274 | 0.552 | 0.746 | 0.293 | 0.72 | -0.363 | -0.0113 | 0.058 | 0.118 | 0.0856 | 0.962 | 0.48 | 0.397 | -0.412 | 0.0758
7 | ATATGTAGGTTATCGGGTCATTCAGTTTGCGCAT | 7.56 | 7.99 | 3.73 | 2.54 | 2.67 | 3.75 | 7.33 | 3.54 | 1.75 | 2.56 | 3.05 | 3.09 | 2.5 | 1.87 | 3.47 | 3.23 | 3.19 | 4.34
8 | CCTATTAGTTGACCATAAGGGCGACCGAAGCTCG | 0.603 | 0.201 | -0.102 | 0.933 | 2.13 | 0.235 | 0.541 | 0.509 | 1.68 | 0.951 | 1.12 | 0.591 | 0.438 | 0.516 | 0.491 | 0.798 | 0.626 | 0.694
9 | GCTAGCAGGCTATTTGGGTCACTCAATGACGGGC | 3.1 | 3.87 | -0.208 | -0.897 | 0.28 | 0.435 | -0.454 | 1.01 | -0.508 | 1.27 | 1.63 | 0.682 | 0.795 | -0.21 | 0.76 | 1.81 | 0.905 | -0.158
10 | AGAATGAGGTTATTAAGATCATGGAATTGCGGTC | 3.59 | 3.1 | 0.789 | 1.06 | 0.459 | 1.53 | 1.15 | 1.53 | 0.293 | 1.36 | 0.78 | 1.25 | 0.948 | 1.87 | 1.73 | 2.17 | 0.524 | 1.5
11 | ATCGAAAGGTCGTGCGGTGAGTATACAGAAAGGC | 0.148 | 1.68 | 0.719 | 0.4 | 3.06 | 3.2 | 0.322 | 3.75 | 0.484 | 3.7 | 2.65 | 4.48 | 4.28 | 1.56 | 4.78 | 2.51 | -0.0433 | 1.31
12 | CCTCGGAGGACAACAGGGGGTCAGAGCTGCCAGA | -0.238 | 1.33 | 0.527 | 1.03 | 1.56 | 3.18 | 0.0814 | 3.3 | 0.607 | 2.71 | 3.52 | 4.25 | 3.49 | 0.19 | 3.24 | 3.27 | 1.04 | 1.28
13 | TATACAGGGTGAAAGGCCAGAGTACGAATGTCGA | 1.07 | 3.51 | 1.71 | 0.732 | 1.24 | 0.643 | 0.178 | 1.31 | 0.323 | 1.68 | 1.29 | 1.67 | 1.69 | -0.111 | 2.07 | 1.18 | -0.0839 | 0.653
14 | ATCTCTAGGTAACAAGTTCACTGAAAGAGAGGAC | 3.4 | 3.15 | 1.22 | 1.68 | 1.6 | 2.83 | 2.82 | 2.02 | 0.943 | 2.18 | 2.61 | 2.27 | 2.04 | 1.69 | 1.87 | 2.12 | 1.03 | 3.99
15 | ATCGAAAGTTCGAGGTGAGTATAGAGAAAGGGAA | -0.474 | 0.844 | 0.383 | 0.642 | 0.238 | 0.98 | 0.157 | 1.01 | -0.05 | 2.53 | 1.28 | 1.69 | 2.19 | 1.85 | 1.41 | 1.7 | 0.158 | 1.09
